Data on 21 compounds can be found in PubChem BioAssay (NCATS).

Records with an inconclusive call do not appear. Values without a mark were called inactive. Activity calls are given as the source filed them. The call rests on the fitted dose curve; in most records, active means well fitted cell-killing curve with a large enough effect; inconclusive means small, poorly fitted or top-dose-only effect; inactive means no such curve, though single readings can be large or run the other way.
Potency means the concentration at half of the fitted maximal effect.

The assay is described as follows: qHTS of pediatric cancer cell lines to identify multiple opportunities for drug repurposing: Confirmatory screen for SK-N-MC cells (AID 1347111).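 Further: cells exposed to compound for 48 h before the readout; nearly all actives have a fitted effect of over 70% in size.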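 On activity change, negative = cytotoxic: plate controls were DMSO for no effect and bortezomib for full effect.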 The settings on record: SK-N-MC cell viability; series mostly up to 45.9 µM; activity change, negative = cytotoxic: at the top concentration. The method in brief: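 Seed 500-1,000 cells/well; rest 5 h at 37 degrees C. Pin-transfer compounds, 11-point titration. Incubate 48 h. Add CellTiter-Glo, 15 min RT, read luminescence.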
(qHTS replaces the single test concentration by a dilution series.)
Take `COc1cc2cc(c1Cl)N(C)C(=O)C[C@H](OC(=O)C(C)C)[C@]1(C)O[C@H]1[C@H](C)[C@@H]1C[C@@](O)(NC(=O)O1)[C@H](OC)C=CC=C(C)C2`: the Potency was 0.0013 µM (active). For `CC(C)(C)C(O)C(Oc1ccc(Cl)cc1)n1cncn1` (stereo unspecified), the “activity change, negative = cytotoxic” value is 11.8% [at 95.5 µM]. Turning to `CC[C@@]1(O)C(=O)OCc2c1cc1n(c2=O)Cc2cc3ccccc3nc2-1`, the Potency is 0.0293 µM (active).

Consider `O=[N+]([O-])c1c(Cl)c(Cl)cc(Cl)c1Cl`, for which the Potency was 38 µM (active). In the case of `COc1ccc2c(c1)CN(C)CC2c1ccc(Cl)c(Cl)c1` (stereo unspecified), the Potency was 6.57 µM (active). Still for that read-out and setting: as for `C[C@@H]1O[C@@H](O[C@@H]2C=C3CC[C@@H]4[C@@H](CC[C@]5(C)[C@H](c6ccc(=O)oc6)CC[C@@]45O)[C@@]3(C)CC2)[C@H](O)[C@H](O)[C@H]1O`, the figure is 0.0329 µM (active). Take `CC[C@@H]1[C@@H](C)O[C@@](O)([C@@H](C)[C@H](O)[C@H](C)[C@H]2OC(=O)C=CC=C[C@@H](C)[C@@H]([C@@H](C)[C@@H](O)[C@H](C)[C@@]3(O)C[C@H](O[C@H]4C[C@H](O)[C@H](O)[C@H](C)O4)[C@H](CC)[C@@H](C)O3)OC(=O)C=CC=C[C@@H]2C)C[C@H]1O[C@H]1C[C@H](O)[C@H](O)[C@H](C)O1`: the “activity change, negative = cytotoxic” value was 4.69%. In the case of `C=CCON=C(C[C@H]1O[C@@H]2O[C@]3(C)CC[C@@H]4[C@H](C)CC[C@@H]([C@H]1C)[C@@]24OO3)[C@H]1O[C@@H]2O[C@]3(C)CC[C@H]4[C@H](C)CC[C@@H]([C@@H]1C)[C@@]24OO3`, the Potency was 0.147 µM (active). The same measure, in the same setting: the same measure for `Cc1[nH]nc2ccc(-c3cncc(OC[C@@H](N)Cc4c[nH]c5ccccc45)c3)cc12`: 1.47 µM (active); for `C[C@@H]1CC[C@@]2(OC1)O[C@H]1C[C@H]3[C@@H]4CC=C5C[C@@H](O[C@@H]6O[C@H](CO)[C@@H](O[C@@H]7O[C@@H](C)[C@H](O)[C@@H](O)[C@@H]7O)[C@H](O)[C@@H]6O[C@@H]6O[C@@H](C)[C@H](O)[C@@H](O)[C@@H]6O)CC[C@]5(C)[C@@H]4CC[C@]3(C)[C@@H]1[C@H]2C`: 2.33 µM (active); for `CC1=C(O)C(=O)C=C2C1=CC=C1[C@@]2(C)CC[C@@]2(C)[C@@H]3C[C@](C)(C(=O)O)CC[C@]3(C)CC[C@]12C`: 1.17 µM (active). For the compound `CC(C)(O)C=CC(=O)[C@](C)(O)[C@H]1[C@H](O)C[C@]2(C)[C@@H]3CC=C4[C@@H](C=C(O)C(=O)C4(C)C)[C@]3(C)C(=O)C[C@@]12C`, the Potency was 0.147 µM (active).

Take `CC(=O)[O][Hg][c]1ccccc1`: the Potency is 0.827 µM (active).

With `O=c1[nH]c2ccc(Cl)cc2c(N[C@@H]2CN3CCC2CC3)c1-c1nc2ccccc2[nH]1`, the Potency is 0.293 µM (active). As for `CC(C)[C@]12O[C@@H]1[C@@H]1O[C@]13[C@]1(O[C@H]1C[C@@H]1C4=C(CC[C@@]13C)C(=O)OC4)[C@H]2O`, the Potency was 0.0465 µM (active). Regarding `Cc1ccccc1-n1c(Cn2ncc3c(N)ncnc32)nc2cccc(C)c2c1=O`, the Potency is 1.04 µM (active). Take `Cc1ccccc1-n1c(Cn2cnc3c(N)ncnc32)nc2cccc(C)c2c1=O`: the “activity change, negative = cytotoxic” value is 22.7%. For `O=C(N[C@H]1CN2CCC1CC2)c1ccc(Cl)cc1`, the Potency is 1.17 µM (active).

On to `CC(C)N[C@@H]1CCn2c(=O)[nH]c3cccc(c32)[C@@H]1O`, for which the Potency is 18.5 µM (active).

As to `C[C@H]1CCCC=CC2C[C@H](O)C[C@@H]2[C@H](O)C=CC(=O)O1` (stereo partly specified), the Potency is 0.104 µM (active). Still for that read-out and setting: the same measure for `O=C(O)CCCOc1ccc(Cl)cc1Cl`: 43.4 µM (active).
